PubChem BioAssay AID652071 (NMMLSC, 2013)
Active and inactive are the calls of the source. No rule for the calls is given here.

Test: yeast cytosolic pH changes via V-ATPase – S. cerevisiae, pHLuorin, powder set 4, dose response (AID 652071)
Settings: S. cerevisiae pHLuorin cytosolic pH fluorescence; series mostly up to 100 µM

outcome, inactive:
O=C(Nc1ccccc1N1CCCCC1)c1cccc(C(F)(F)F)c1
CN1CCN(c2ccccc2NC(=O)c2cccc(C#N)c2)CC1
CN1CCN(c2ccccc2NC(=O)c2cccc(S(=O)(=O)N(C)C)c2)CC1
CC(=O)N1CCN(c2ccccc2NC(=O)c2ccc(C(F)(F)F)o2)CC1
O=C(Nc1ccccc1N1CCCCC1)c1ccc(Cl)o1
O=C(c1ccc(Cl)o1)N1CCN(c2nc3ccc(F)cc3s2)CC1
CN(C)Cc1ccc(C(=O)Nc2ccccc2N2CCCCC2)o1
N#CCc1cccc(C(=O)Nc2ccccc2N2CCOCC2)c1
O=C(Nc1ccccc1N1CCCCC1)c1ccc(-c2ccccc2)o1
N#CCc1cccc(C(=O)Nc2ccccc2N2CCCCC2)c1
CC(=O)N1CCN(c2ccccc2NC(=O)c2cccc(C(=O)N(C)C)c2)CC1
O=C(Nc1ccccc1N1CCOCC1)c1occc1-c1ccccc1
CC(=O)N1CCN(c2ccccc2NC(=O)c2cccc(CC#N)c2)CC1
CN1CCN(c2ccccc2NC(=O)c2cc(Cl)ccn2)CC1
NC(=O)c1cccc(C(=O)Nc2ccccc2N2CCCCC2)c1
CC(=O)N1CCN(c2ccccc2NC(=O)c2cccc(Cl)n2)CC1
CC(=O)N1CCN(c2ccccc2NC(=O)c2cncc(N)n2)CC1
CN1CCN(c2ccccc2NC(=O)c2occc2-c2ccccc2)CC1
CN1CCN(c2ccccc2NC(=O)c2ccc(Cl)o2)CC1
CC(=O)N1CCN(c2ccccc2NC(=O)c2cccc(Br)n2)CC1
O=C(Nc1ccccc1N1CCCCC1)c1cc(C(F)(F)F)ccn1
CC(=O)N1CCN(c2ccccc2NC(=O)c2cccc(C(F)(F)F)n2)CC1
CC(=O)N1CCN(c2ccccc2NC(=O)c2cccc(S(C)(=O)=O)c2)CC1
CN(C)Cc1ccc(C(=O)Nc2ccccc2N2CCN(C)CC2)o1
CN1CCN(c2ccccc2NC(=O)c2cccc(C(F)(F)F)c2)CC1
CC(=O)N1CCN(c2ccccc2NC(=O)c2cccc(S(=O)(=O)N(C)C)c2)CC1
CC(=O)N1CCN(c2ccccc2NC(=O)c2cc(C)ccn2)CC1
CC(=O)N1CCN(c2ccccc2NC(=O)c2cccc(C(N)=O)c2)CC1
CN1CCN(c2ccccc2NC(=O)c2cccc(C(F)(F)F)n2)CC1
CC(=O)N1CCN(c2ccccc2NC(=O)c2ccc(-c3ccccc3)o2)CC1
CC(=O)N1CCN(c2ccccc2NC(=O)c2ccc(C)o2)CC1
CC(=O)N1CCN(c2ccccc2NC(=O)c2cccc(C)n2)CC1
COCc1cccc(C(=O)Nc2ccccc2N2CCN(C(C)=O)CC2)c1
CN1CCN(c2ccccc2NC(=O)c2cncc(N)n2)CC1
